The subject of the assay is Schistosoma mansoni schistosomula (NMRI). The assay is described as follows: phenotypic severity score (0-4); higher = more antischistosomal effect, active = 2 or more. The following applies: 48 h; 10 µM.
Consider `O=C(Nc1cnc2ccccc2c1)c1cccc(-n2cnnn2)c1`, for which the phenotypic severity score was 0 (inactive).

`Cc1cc(C)n(-c2ccc(NC(=O)C3CCN(Cc4cnc(C)s4)CC3)cc2)n1`: the phenotypic severity score is 0 (inactive).

For `Cc1cc(O)nc(-n2nc(C)cc2C)n1`, the phenotypic severity score was 0 (inactive).

Consider `O=C(C1CCN(c2nnnn2-c2ccccc2)CC1)N1CCc2ccccc2C1`, for which the phenotypic severity score is 0 (inactive).

In the case of `FC(F)(F)c1cnc(Sc2nnc(-c3ccncc3)o2)c(Cl)c1`, the phenotypic severity score is 1 (inactive).

Turning to `COc1cccc(-c2cc3c(Nc4cccnc4)nccc3[nH]2)c1`, the phenotypic severity score was 0 (inactive).

`CCN(CC)CCCCCCNc1cc(OC)cc2c(C)ccnc12`: the phenotypic severity score was 0 (inactive).

Turning to `Cc1ncc(-c2ccnc(Nc3ccc(S(C)(=O)=O)cc3)n2)n1C(C)C`, the phenotypic severity score is 0 (inactive).

Consider `N=C(N)Nc1ccc(-c2ccc(-c3ccc(N=C(N)N)c(Cl)c3)o2)cc1Cl`, for which the phenotypic severity score is 0 (inactive).

In the case of `O=C(Nc1ccccc1)c1ccc(-c2cc3ccncc3cc2OC2CCNCC2)s1`, the phenotypic severity score was 0 (inactive).

Take `CC1CCCCN1C(=O)NCCc1coc(-c2ccc(F)cc2)n1` (stereo not drawn): the phenotypic severity score is 0 (inactive).

Consider `Cc1ccc(Oc2ccc(NC(=O)CNc3ccccc3N3CCCC3=O)cc2)cc1`, for which the phenotypic severity score was 2 (active).

In the case of `Nc1ncnc2[nH]nc(Cc3cccc4ccccc34)c12`, the phenotypic severity score is 2 (active).

For the molecule `CCCCN(CCCC)c1c(C#N)cc(S(=O)(=O)Nc2ccccc2)cc1C#N`, the phenotypic severity score was 0 (inactive).

Turning to `NS(=O)(=O)c1cncc(-c2ccc3nccc(-c4cn[nH]c4)c3n2)c1`, the phenotypic severity score is 0 (inactive).

For the molecule `Cc1nn2c(O)c3c(nc2c1-c1ccc(F)cc1)CCCC3`, the phenotypic severity score was 0 (inactive).

On to `c1cncc(NCc2ccc(-c3cc4ccncc4cc3OC3CCNCC3)s2)c1`, for which the phenotypic severity score was 3 (active).

For `CC(=O)NC[C@H]1CN(c2ccc(N3CCSCC3)c(F)c2)C(=O)O1`, the phenotypic severity score is 0 (inactive).

The values above are taken from the supplement of paper PMC6805474.
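Further: visual microscopic scoring of shape, motility and density changes versus 0.5% DMSO solvent controls, one point per descriptor, degeneracy or death scored 4, mean of duplicate wells.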
